The subject of this assay is MDA-MB-468 breast. Nature of the assay: NCI-60 one-dose screen, 48 h (100 = growth as untreated, 0 = no growth, -100 = all killed). Particulars: 10 µM unless noted.

Where “and” joins values, the source holds several entries; their conditions need not be identical. Equal values may be shown once. This is part of a sample that, as a whole, favours compounds with a hit. Of some 83,000 tested, about 20% had one in any assay.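 48-hour exposure, single concentration, 96-well plates; percent growth endpoint where 0 means no net growth. Active: below 10.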 A number with no mark means an inactive call. Calls of active or inactive are those of the source.

As to `O=C(O)Cc1ccc(O)c(O)c1`, the growth was 86%.
For the molecule `C[C@H](NC(=O)c1snnc1C1CC1)c1c(F)cccc1Cl`, the growth is 99.4%.
As for `Nc1cc2c(cc1Cl)-c1ccc(Cl)cc1C2=O`, the figure is 86.1%.
Regarding `C/C(=N\OC(=O)Nc1ccccc1)c1ccccc1`, the growth was 83.2%.
Turning to `O=C(CSc1nccc(=O)[nH]1)Nc1ccc(-c2nc3ccccc3[nH]2)cc1`, the growth was 118%.
With `CCCCCCNC(=O)Nc1ncnc2c1ncn2-c1ccccc1`, the growth was 105%.
With `COc1cc(CC(=O)n2ncc3ccc(N)cc32)cc(OC)c1OC` the figure was 94.8%; with `O=C(Nc1ccc([N+](=O)[O-])cc1)c1cc2ccccc2cc1O`, -8.75% (active).
As for `COc1ccc(C/C(C)=C(\c2ccc(Cl)cc2)c2ccc(OCCCN(C)C)cc2)cc1`, the figure is 59.7%; as for `COc1ccc2c(c1)N(CCO)C1=C(C(=O)OC1)C2c1ccccc1` (centres undefined), -14.2% (active); as for `COc1cc(OC)cc(C(=O)C[n+]2cccc3cc[nH]c32)c1`, 90.9%.
For `COC(=O)/C=C/c1cc(OC)c2c(c1)[C@@H](C(=O)OC)[C@H](c1ccc(OC)c(OC)c1)O2`, the growth was 50.9%.
Regarding `O=C(CSc1nc2ccccc2c(=O)n1-c1ccc(Cl)c(Cl)c1)Nc1ccc(S(=O)(=O)Nc2ccc(Cl)nn2)cc1`, the growth is 116%.
With `CCCCN(CCCC)c1ccc(C(=N)c2ccc(N(C)C)cc2)cc1` the figure was -76.5% (active); with `C#CCOC(=O)C(N)CS` (centres undefined), 97.3%; with `CCN(C(=O)Nc1ccccc1Cl)c1ccccc1`, 97.4%.
With `COc1ccc2oc3cc(NCCN(C)C)ccc3c(=O)c2c1` the figure was 103% and 88.7%; with `O=C(Nc1ccccc1)c1sc(-c2ccccc2)cc1O`, 107%; with `Cc1[nH]c(C(=O)Nc2ccc(C(=O)N3CCNCC3)cc2OC(C)C)c(Cl)c1Cl`, 64.8%.
For the molecule `CCCCCCCCCCCCCCCCNC(=S)N/N=C/c1ccc(OC)cc1`, the growth was 108%.
As for `COc1ccc2c(c1)C(c1c[nH]c3ccccc13)(c1c[nH]c3ccccc13)CCO2`, the figure is 35%; as for `O=C(CCCCCCCCC(=O)Nc1cccc(C2=NCCN2)c1)Nc1cccc(C2=NCCN2)c1`, 118%; as for `C=C(C)[C@@H]1CC[C@]2(C(=O)NCC(=O)O)CC[C@]3(C)[C@H](CC[C@@H]4[C@@]5(C)Cc6c([nH]c7ccccc67)C(C)(C)[C@@H]5CC[C@]43C)[C@@H]12`, 118%.
As for `CC1OC(n2c3ccccc3c3c4c(c5c6ccccc6[nH]c5c32)C(=O)N(CCN2CCOCC2)C4=O)CC(O)C1O` (centres undefined), the figure is -10.8% (active).
For `COc1ccc(-c2cc(-c3ccccc3)nc(SCCCC(=O)NO)n2)cc1`, the growth is -50.5% (active).
With `COc1ccc(-c2[nH][nH]c(=O)c2-c2nc3ccccc3s2)cc1` the figure was 119%.
With `CCCCn1c(=O)c(-c2cc(-c3ccc(Cl)cc3)nc(-c3ccc(Cl)cc3)c2)cc2cc(Cl)ccc21` the figure was 108%; with `COc1ccc(/C(=C/c2cc(OC)c(OC)c(OC)c2)[N+](=O)[O-])cc1`, -75.2% (active); with `CCOc1ccccc1/C=N\N=C(N/N=C/c1ccccc1OCC)N/N=C/c1ccccc1OCC`, -30.4% (active).
In the case of `Nc1ncnc2c1ncn2C1CC(O)C(CO)O1` (centres undefined), the growth was 113% and 99.9%.
Turning to `Cn1cc(-c2ccc3ncc(-c4ccc(CC(=O)Nc5cc(C(C)(C)C)no5)cc4)nc3c2)cn1`, the growth was 48.9%.
Regarding `CCOC(=O)c1nn(C2CCCCO2)c2ccc(NC(=O)CN3CCCC3)cc12` (centres undefined), the growth is 111%.
In the case of `COc1ccc2c(c1)C(=O)CC(c1ccccc1OC)O2` (centres undefined), the growth was 92.2%.
As for `CC[C@H]1OC(=O)[C@H](C)[C@@H](O[C@H]2C[C@@](C)(OC)[C@@H](O)[C@H](C)O2)[C@H](C)[C@@H](O[C@@H]2O[C@H](C)C[C@H](N(C)C)[C@H]2O)[C@](C)(O)C[C@H](C)CN(C)[C@H](C)[C@@H](O)[C@]1(C)O`, the figure is 86.7%.
With `O=C(Cn1c2c(c3ccccc31)CCCC2)Nc1ccc(-c2nc3ccccc3s2)cc1` the figure was -19.5% (active); with `O=C1COc2ccccc2C(=O)N1CCCCN1CCCCC1`, 76.3%; with `COC1CC(OC(=O)c2ccc([N+](=O)[O-])cc2)C(COC(=O)c2ccc([N+](=O)[O-])cc2)O1` (centres undefined), 93.6%.
With `O=C1NC(=S)S/C1=C\N1N=C(c2ccc(Cl)cc2)CC1c1ccc(F)cc1` (centres undefined) the figure was 92.3%; with `C#C[C@@]1(O)[C@@H](CO)O[C@@H](n2ccc3c(N)ncnc32)[C@@H]1O`, -45.3% (active); with `O=C1/C(=C/c2ccc(F)cc2)Sc2c(Br)cccc21`, 84.1%.
With `Cc1ccn2cc(Cc3cc(=O)oc4c3ccc3ccccc34)c(=O)nc2c1`, the growth was 117%.
On to `Cc1ccc(N2C(=O)C=CC2=O)cc1`, for which the growth is -25.2% (active).
For the molecule `CN(C)c1ccc(C(C#N)(c2ccccc2)c2ccc(N(C)C)cc2)cc1`, the growth is 82.8%.
As for `Nc1ccc(N)c([N+](=O)[O-])c1`, the growth was 88%.
On to `O=C1NC(=S)N[C@H]1CC(=O)n1cnc2ccccc21`, for which the growth is 86.3%.
As for `CC1SC(c2ccccc2O)N(NC(=O)CCC(=O)c2nc3ncccc3[nH]2)C1=O` (centres undefined), the figure is 88.1%; as for `C=CCN=C1NC(=O)/C(=C/c2cc(C(C)(C)C)c(O)c(C(C)(C)C)c2)S1`, 43.4%.
With `Cc1ccc2sc3c(NCCN)nc4ccccc4c3c(=O)c2c1` the figure was 56.8%.
As for `CC(C)C1=NOC(=O)C1=Cc1cn(-c2cccnc2)nc1-c1ccccc1`, the figure is 108%.
With `COc1ccc(CCNc2nc3c(c(=O)n(Cc4ccc(Br)cc4)c(=O)n3C)n2C)cc1OC`, the growth was 109%.
Take `Clc1cc(Cl)cc(N2N=C(c3cccc(Nc4ccncc4)c3)CC2c2ccc3c(c2)OCO3)c1` (centres undefined): the growth is 24.8%.
As for `Cc1nn(-c2cc(=O)[nH]c3ccccc23)c(N)c1C#N`, the figure is 110%.
With `CCCCCc1c(C)[nH]c(/C=c2\[nH]/c(=C3/C=c4ccccc4=N3)cc2OC)c1C`, the growth was -63.8% (active).
As for `ClCc1c(Cl)c(Cl)c(Cl)c(CCl)c1Cl`, the growth was -74% (active).
With `COc1cc(/C=C/C(=O)c2c(C)nc3ccccc3c2/C=C/c2ccccc2)cc(OC)c1OC` the figure was 7.7% (active); with `C/C(=N\Nc1ccccc1)c1ccc(NC2=CC(=O)c3ccccc3C2=O)cc1`, 35.7%.
As for `C=CC(=O)N1CCC(Oc2cc3c(Nc4ccc(Cl)c(Cl)c4F)ncnc3cc2OC)CC1`, the growth is -62.5% (active).
With `Cc1ccc(S(=O)(=O)n2cc(C3C(Cl)C(=O)N3c3ccc(N4CCOCC4=O)cc3)c3ccccc32)cc1` (centres undefined) the figure was 67.6%.
As for `COc1ccccc1N1CCN(CCn2c(=O)c3c(c4ccccc4n3C)n(C)c2=O)CC1`, the figure is 92%.
Turning to `Fc1ccc(CNCCNc2ncnc3c2cnn3-c2ccccc2)cc1`, the growth was 81.4%.
Consider `CC(C)N(CCOc1cccc(-c2nc3sccn3c2-c2ccnc(S(C)(=O)=O)n2)c1)C(C)C`, for which the growth is -2.25% (active).
With `COc1ccc(-c2nc(N)n(C(=S)Nc3ccccc3)n2)cc1` the figure was 102%; with `COc1cc(/C=N/n2cnc3oc(-c4ccccc4)cc3c2=N)cc(CN2CCCC2)c1O`, 82%.
On to `CN1CCN(Cc2ccc(NC(=O)c3cncc(C#Cc4ncc5ccccn45)c3)cc2C(F)(F)F)CC1`, for which the growth is 36.5%.
As for `Fc1ccc(/C=C/[C@@H]2C[C@@H](F)CCO2)cc1`, the figure is 84%.
As for `CN(C)C(=O)c1cc(-c2ccc3ncnc(NCc4ccccc4)c3c2)cnc1N`, the figure is 71.9%.
With `COc1ccc(C2=CN3CC=CCC3CC2=O)cc1` (centres undefined) the figure was 107%; with `COC(=O)/C=C/c1cc(O)c2oc(-c3ccc(O)c(O)c3)c(C(=O)OC)c2c1`, 26.7%.
`CCN(CC)CCOc1ccc2c(c1O)C(=O)c1ccccc1C2=O`: the growth was 80.3%.
Turning to `COc1ccc(-c2ccc(-c3ccc(C(=N)N)cc3)s2)cc1Cl`, the growth is -65% (active).
As for `OCCCCCCNc1ncnc2cc(Cl)ccc12`, the figure is 74.1%; as for `CCCCC(CC)COC(=O)C[N+](C)(C)CCOC(c1ccccc1)c1ccccc1` (centres undefined), -39% (active).
With `Cc1nn2c(/C=C3/C(=O)Nc4cc(Cl)ccc43)c(-c3ccccc3)nc2s1` the figure was 11%.
With `O=C(Nc1cccc(C(F)(F)F)c1)Nc1ccc(OCc2nnc(-c3ccc(Cl)cc3)o2)c(F)c1` the figure was 68.2%; with `CCCCN1CCCC[C@@H]1C(=O)N[C@H](C(=O)N(C)[C@H](CCc1nc(C(=O)N[C@@H](Cc2ccccc2)C[C@H](C)C(=O)OC)cs1)C(C)C)C(C)C`, 22.3%; with `Brc1cccc(-c2cc(-c3cnc4c(c3)OCCO4)n[nH]2)c1`, 7.76% (active).
`CC1=Nc2cnc(Nc3ccc(OCCN4CCCC4)cc3)nc2Nc2ccccc21`: the growth is 57%.
For the molecule `CCC(CCC(C)C1CCC2C3CC=C4CC(O)CCC4(C)C3CCC12C)C(C)C` (centres undefined) (tested in a mixture with another compound), the growth is 114%.
With `O=C(C[n+]1cccc2ccccc21)c1ccc(O)c(O)c1` the figure was 16.1%; with `CC1=NC2=CC=CC3=NC(C(Cl)(Cl)Cl)=NC(=N1)N23`, 90.2%.
With `COc1ccc(/C=C2\SC(=Nc3ccccc3)NC2=O)cc1` the figure was -84.8% (active); with `Cc1cccc2c1NC(=O)[C@@]21[C@H](C(=O)c2ccccc2)[C@]2(C(=O)Nc3ccccc32)[C@H]2CCCN21`, 22.2% [100 µM]; with `COc1cc(/C=C/c2cc(/C=C/c3ccc(O)c(OC)c3)n(C(N)=O)n2)ccc1O`, -14.3% (active).
With `Nc1[nH]nc2nc(-c3ccccc3)n3c4ccccc4nc3c12` the figure was 88.7%.

The values above are taken from PubChem BioAssay (NCI).
